Test results from the supplement of paper PMC3545927.
The list shows a part of the results. No count for the full screen is at hand.

Biological target: furin, P09958
Experiment: furin cleavage Z-score vs untreated control; higher = more cleavage, active = 3.5 or more, inactive = 1 or less, 8 variable residues between constant flanks
How it was run: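 Furin-free reactions served as the baseline for the cleavage Z-score, which is the log read count lowess-adjusted and scaled by median absolute deviation. Counts came from released DNA, adapter-tagged by PCR and sequenced. Purified furin had cut 8-mer peptides fused to a cDNA oligonucleotide on magnetic beads during 7.5, 15 or 30 min at 1:10 enzyme:substrate.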
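Further: purified furin at 1:10 enzyme:substrate in 50 mM HEPES pH 7.5.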

Sequence of furin, P09958 (P09958 whole entry): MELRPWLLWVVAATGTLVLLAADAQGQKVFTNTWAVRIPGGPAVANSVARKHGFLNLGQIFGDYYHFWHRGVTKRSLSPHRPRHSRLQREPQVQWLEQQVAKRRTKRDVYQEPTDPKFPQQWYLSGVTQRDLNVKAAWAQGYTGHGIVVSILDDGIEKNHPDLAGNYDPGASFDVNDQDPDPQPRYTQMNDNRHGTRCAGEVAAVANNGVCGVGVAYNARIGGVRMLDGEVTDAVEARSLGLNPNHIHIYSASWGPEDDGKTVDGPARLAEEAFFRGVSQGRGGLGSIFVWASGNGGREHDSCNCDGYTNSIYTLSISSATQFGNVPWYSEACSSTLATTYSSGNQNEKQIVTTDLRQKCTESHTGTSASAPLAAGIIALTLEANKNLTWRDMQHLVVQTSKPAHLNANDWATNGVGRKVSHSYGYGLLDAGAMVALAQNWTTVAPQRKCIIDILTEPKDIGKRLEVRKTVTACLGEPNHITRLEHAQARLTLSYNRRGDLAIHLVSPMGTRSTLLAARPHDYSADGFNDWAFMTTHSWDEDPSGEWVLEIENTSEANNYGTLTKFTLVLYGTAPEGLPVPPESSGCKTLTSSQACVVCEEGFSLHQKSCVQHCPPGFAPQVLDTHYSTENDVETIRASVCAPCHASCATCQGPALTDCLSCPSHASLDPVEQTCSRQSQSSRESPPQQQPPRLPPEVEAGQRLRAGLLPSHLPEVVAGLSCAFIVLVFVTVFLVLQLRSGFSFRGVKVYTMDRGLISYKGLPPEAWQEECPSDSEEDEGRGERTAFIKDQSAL

## CAEVVTSTPVAGNASASA [HC2239]
7.5 min
  furin cleavage Z-score: -0.71 (inactive)
15 min
  furin cleavage Z-score: -0.517 (inactive)
30 min
  furin cleavage Z-score: -0.991 (inactive)

## CATTPCSGVWAGNASASA [HC1910]
7.5 min
  furin cleavage Z-score: -0.00612 (inactive)
15 min
  furin cleavage Z-score: 1.65
30 min
  furin cleavage Z-score: 0.601 (inactive)

## CAETVVCCSMAGNASASA [HC2138]
7.5 min
  furin cleavage Z-score: 0.723 (inactive)
15 min
  furin cleavage Z-score: 1.46
30 min
  furin cleavage Z-score: 0.375 (inactive)

## CALSRRLKRAAGNASASA [FS-460]
7.5 min
  furin cleavage Z-score: 12.9 (active)
15 min
  furin cleavage Z-score: 10.6 (active)
30 min
  furin cleavage Z-score: 7.76 (active)

## CALPATQLRRAGNASASA [HC287]
7.5 min
  furin cleavage Z-score: -0.751 (inactive)
15 min
  furin cleavage Z-score: -1.22 (inactive)
30 min
  furin cleavage Z-score: -0.432 (inactive)

## CARSELSPLLAGNASASA [HC490]
7.5 min
  furin cleavage Z-score: 0.997 (inactive)
15 min
  furin cleavage Z-score: -1.17 (inactive)
30 min
  furin cleavage Z-score: 0.877 (inactive)

## CARSKRPPLVAGNASASA [FS-3085]
7.5 min
  furin cleavage Z-score: -1.04 (inactive)
15 min
  furin cleavage Z-score: 1.04
30 min
  furin cleavage Z-score: 0.266 (inactive)

## CARSVRARLLAGNASASA [HC1623]
7.5 min
  furin cleavage Z-score: -0.453 (inactive)
15 min
  furin cleavage Z-score: 0.839 (inactive)
30 min
  furin cleavage Z-score: -0.225 (inactive)

## CARSKRSRLLAGNASASA [FS-3208]
7.5 min
  furin cleavage Z-score: 2.35
15 min
  furin cleavage Z-score: 5.37 (active)
30 min
  furin cleavage Z-score: 6.91 (active)

## CARSKRRHRTAGNASASA [FS-3086]
7.5 min
  furin cleavage Z-score: 5.67 (active)
15 min
  furin cleavage Z-score: 4.65 (active)
30 min
  furin cleavage Z-score: 6.42 (active)

## CARSKRSALRAGNASASA [FS-1930]
7.5 min
  furin cleavage Z-score: 8.67 (active)
15 min
  furin cleavage Z-score: 9.74 (active)
30 min
  furin cleavage Z-score: 9.58 (active)

## CALTVTQLLRAGNASASA [HC1136]
7.5 min
  furin cleavage Z-score: -0.529 (inactive)
15 min
  furin cleavage Z-score: 1.28
30 min
  furin cleavage Z-score: -0.0718 (inactive)

## CARSKRQLRRAGNASASA [FS-2305]
7.5 min
  furin cleavage Z-score: 5.77 (active)
15 min
  furin cleavage Z-score: 8.83 (active)
30 min
  furin cleavage Z-score: 9.3 (active)

## CATPVNSWLGAGNASASA [HC1572]
7.5 min
  furin cleavage Z-score: -0.962 (inactive)
15 min
  furin cleavage Z-score: 0.658 (inactive)
30 min
  furin cleavage Z-score: -0.136 (inactive)

## CADQMWKCLIAGNASASA [HC963]
7.5 min
  furin cleavage Z-score: -0.00547 (inactive)
15 min
  furin cleavage Z-score: 0.512 (inactive)
30 min
  furin cleavage Z-score: 0.111 (inactive)

## CAEVPCHRASAGNASASA [HC2383]
7.5 min
  furin cleavage Z-score: -0.108 (inactive)
15 min
  furin cleavage Z-score: 1.91
30 min
  furin cleavage Z-score: 1.32

## CAMLVCGDDLAGNASASA [HC1527]
7.5 min
  furin cleavage Z-score: -1.47 (inactive)
15 min
  furin cleavage Z-score: -2.12 (inactive)
30 min
  furin cleavage Z-score: -1.71 (inactive)

## CARSKRLMKRAGNASASA [FS-3264]
7.5 min
  furin cleavage Z-score: 7.59 (active)
15 min
  furin cleavage Z-score: 8.33 (active)
30 min
  furin cleavage Z-score: 6.04 (active)

## CARSKRLLSDAGNASASA [FS-2524]
7.5 min
  furin cleavage Z-score: 1.69
15 min
  furin cleavage Z-score: 0.376 (inactive)
30 min
  furin cleavage Z-score: 1.96

## CARSKRSTLLAGNASASA [FS-3171]
7.5 min
  furin cleavage Z-score: 6.63 (active)
15 min
  furin cleavage Z-score: 9.65 (active)
30 min
  furin cleavage Z-score: 8.72 (active)

## CARMKRDTSLAGNASASA [FS-2354]
7.5 min
  furin cleavage Z-score: 12.7 (active)
15 min
  furin cleavage Z-score: 14.2 (active)
30 min
  furin cleavage Z-score: 10.6 (active)

## CAAPITAYAQAGNASASA [HC674]
7.5 min
  furin cleavage Z-score: -1.65 (inactive)
15 min
  furin cleavage Z-score: -1.79 (inactive)
30 min
  furin cleavage Z-score: -0.691 (inactive)

## CAGIYRFVAPAGNASASA [HC909]
7.5 min
  furin cleavage Z-score: -1.23 (inactive)
15 min
  furin cleavage Z-score: -0.739 (inactive)
30 min
  furin cleavage Z-score: -0.847 (inactive)

## CARVPRTVLPAGNASASA [FS-1801]
7.5 min
  furin cleavage Z-score: 1.52
15 min
  furin cleavage Z-score: 0.946 (inactive)
30 min
  furin cleavage Z-score: 3.87 (active)

## CARVRRRGSPAGNASASA [FS-2108]
7.5 min
  furin cleavage Z-score: -0.273 (inactive)
15 min
  furin cleavage Z-score: 2.05
30 min
  furin cleavage Z-score: 2

## CARQGRGSDPAGNASASA [FS-2583]
7.5 min
  furin cleavage Z-score: -1.86 (inactive)
15 min
  furin cleavage Z-score: -0.176 (inactive)
30 min
  furin cleavage Z-score: 0.17 (inactive)

## CARVPRKVQPAGNASASA [FS-3121]
7.5 min
  furin cleavage Z-score: -0.302 (inactive)
15 min
  furin cleavage Z-score: 1.08
30 min
  furin cleavage Z-score: 0.984 (inactive)

## CARVRRHSDPAGNASASA [FS-2406]
7.5 min
  furin cleavage Z-score: 10.2 (active)
15 min
  furin cleavage Z-score: 8.54 (active)
30 min
  furin cleavage Z-score: 6.84 (active)

## CATTQWQVLPAGNASASA [HC495]
7.5 min
  furin cleavage Z-score: -0.0417 (inactive)
15 min
  furin cleavage Z-score: 1.36
30 min
  furin cleavage Z-score: 0.907 (inactive)

## CARIARFVLPAGNASASA [FS-2683]
7.5 min
  furin cleavage Z-score: 2.58
15 min
  furin cleavage Z-score: 2.47
30 min
  furin cleavage Z-score: 6.22 (active)

## CARVRRAVLPAGNASASA [FS-2536]
7.5 min
  furin cleavage Z-score: 8.16 (active)
15 min
  furin cleavage Z-score: 9.49 (active)
30 min
  furin cleavage Z-score: 9.52 (active)

## CARIARVVLQAGNASASA [FS-2028]
7.5 min
  furin cleavage Z-score: -0.514 (inactive)
15 min
  furin cleavage Z-score: -0.914 (inactive)
30 min
  furin cleavage Z-score: 1.2

## CALVETWKKPAGNASASA [HC1309]
7.5 min
  furin cleavage Z-score: 0.819 (inactive)
15 min
  furin cleavage Z-score: 0.268 (inactive)
30 min
  furin cleavage Z-score: -0.773 (inactive)

## CAGIPFVSCQAGNASASA [HC1163]
7.5 min
  furin cleavage Z-score: -0.0749 (inactive)
15 min
  furin cleavage Z-score: 0.44 (inactive)
30 min
  furin cleavage Z-score: -1.36 (inactive)

## CATREVPCHRAGNASASA [HC2438]
7.5 min
  furin cleavage Z-score: 0.921 (inactive)
15 min
  furin cleavage Z-score: 2.06
30 min
  furin cleavage Z-score: 2.03

## CAKGGRKPARAGNASASA [HC1446]
7.5 min
  furin cleavage Z-score: -0.269 (inactive)
15 min
  furin cleavage Z-score: -0.328 (inactive)
30 min
  furin cleavage Z-score: -1.51 (inactive)

## CAVGIYLLPNAGNASASA [HC1662]
7.5 min
  furin cleavage Z-score: 0.402 (inactive)
15 min
  furin cleavage Z-score: 0.33 (inactive)
30 min
  furin cleavage Z-score: -0.482 (inactive)

## CAKGGRRSRNAGNASASA [FS-340]
7.5 min
  furin cleavage Z-score: 4.05 (active)
15 min
  furin cleavage Z-score: 5.15 (active)
30 min
  furin cleavage Z-score: 6.68 (active)

## CALGIRSFRNAGNASASA [TR6]
7.5 min
  furin cleavage Z-score: 1.49
15 min
  furin cleavage Z-score: 1.8
30 min
  furin cleavage Z-score: -0.165 (inactive)

## CADPRRRSRNAGNASASA [HC216]
7.5 min
  furin cleavage Z-score: 4.59 (active)
15 min
  furin cleavage Z-score: 5.65 (active)
30 min
  furin cleavage Z-score: 5.55 (active)

## CALGGRRKRNAGNASASA [FS-1356]
7.5 min
  furin cleavage Z-score: 11.1 (active)
15 min
  furin cleavage Z-score: 12.5 (active)
30 min
  furin cleavage Z-score: 7.53 (active)

## CALINVRKRNAGNASASA [FS-1357]
7.5 min
  furin cleavage Z-score: 0.912 (inactive)
15 min
  furin cleavage Z-score: 2.51
30 min
  furin cleavage Z-score: 1.58
